According to PubChem BioAssay (NCI):
Compounds without any hit were thinned out: in the full panel of roughly 83,000, 20% have a hit.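 For each line, cells grew in 96-well plates with the test compound present at a single concentration for 48 hours.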 Values without a mark were called inactive. The source made the active and inactive calls. How the source made its calls: active means growth percent below 10; inactive means the rest.

Each molecule was assayed on NCI-H522 lung (assay: NCI-60 one-dose screen, 48 h (100 = growth as untreated, 0 = no growth, -100 = all killed)). Details: 10 µM unless noted.

Row | Structure (SMILES) | growth
1 | c1csc(C2=NN3C(C2)c2ccccc2OC3c2ccncc2)c1 (stereo unspecified) | 87%
2 | CC1=CC(C)(C)Nc2ccc(Cc3ccc4c(c3)C(C)=CC(C)(C)N4)cc21 | 68%
3 | CCCCn1c(-c2ccc(C(=O)O/N=C(\N)c3ccc4ccccc4c3)cc2)nc(-c2ccccc2)c1-c1ccccc1 | 71.7%
4 | O=C(Nc1ccc(Cl)cc1)c1cc2cc(F)ccc2cc1O | -0.904% (active)
5 | Cn1cc(-c2nonc2-c2cn(C)c3ccc(F)cc23)c2cc(F)ccc21 | 22%
6 | CCN(CC)S(=O)(=O)c1ccc(OC)c(NC(=O)c2[nH]c(C)c3c2CCCCC3=O)c1 | 26.9%
7 | COc1cccc(-c2nc3sccn3c2-c2ccnc(NCCCNS(=O)(=O)c3cccc(F)c3)c2)c1 | 18.1%
8 | COc1cc(/C=C/c2cc(/C=C/c3ccc(O)c(OC)c3)n(-c3c(C)cccc3C)c(=O)n2)ccc1O | -10.2% (active)
9 | COc1cccc(-c2nc(SCC(=O)Nc3ccc(C(=O)/C=C/c4ccc(OC)c(OC)c4)cc3)[nH]c(=O)c2C#N)c1 | 75.4%
10 | Cc1cc(C)c2nc3nc(C)cc(C)c3c(N)c2c1 | 39%
11 | FC(F)(F)c1ccc(-c2cn3nc(-c4c[nH]c5ccc(Br)cc45)sc3n2)cc1 | 91.6%
12 | CC(=O)O[C@H]1[C@@H]2OC(=O)C(CSc3ccccc3)[C@@H]2C[C@H]2O[C@]2(C)CC/C=C(\C)CCC[C@@H]1C (stereo partly specified) | -87.2% (active)
13 | Cc1cc(C)nc(SC2=C(Nc3ccc(O)cc3)C(=O)N(Cc3ccccc3)C2=O)n1 | 78.3% [40 µM]
14 | COC(=O)c1ccc(Cn2cnc3c(N)ncnc32)cc1 | 69.6%
15 | CCOc1nc(-c2ccccc2)cc2c(O)c(C(=O)O)[nH]c(=O)c12 | 136%
16 | COc1ccc(Nc2nc(SC)nc(-c3cccc([N+](=O)[O-])c3)c2C#N)cc1 | 80.8%
17 | CN(C)[C@@H]1C(=O)C(C(=O)NCc2nc3[nH]cnc(=S)c3[nH]2)=C(O)[C@@]2(O)C(=O)C3=C(O)c4c(O)cccc4[C@@](C)(O)[C@H]3C[C@@H]12 | 33.3%
18 | CCOC(=O)c1sc2nc(-c3cccc(O)c3)nc(N3CCOCC3)c2c1C | 46.1%
19 | O=C1/C(=C/c2ccccc2)SC(=S)N1CCc1ccc(O)cc1 | 54.8%

Row | Structure (SMILES) | growth
20 | OCC(O)c1nc2ccc3[nH]ncc3c2c2c1CCCC2 (stereo unspecified) | 13.3%
21 | COc1cc2c(cc1-c1c(C)noc1C)ncc1nc(C3CCC(F)(F)CC3)n([C@H](C)COC(F)F)c12 | 30.3%
22 | O=C1c2c(O)cc(O)cc2-c2c(-c3ccc(O)cc3)oc3cc(O)cc1c23 | 11%
23 | CCN1CCN(c2nc(NCCNc3ccnc4cc(Cl)ccc34)c3ccccc3n2)CC1 | 18%
24 | O=S(=O)(Nc1ccc(Br)c(Cl)c1)c1ccc(-c2cnc(C3CC3)o2)cc1 | -17.7% (active)
25 | Cc1nn(-c2cc(=O)[nH]c3ccc(Cl)cc23)c(N)c1C#N | 93.3%
26 | Clc1ccc2c(NCCCCNc3nc(N4CCOCC4)nc4ccccc34)ccnc2c1 | -25.6% (active)
27 | CCOc1nc(-c2ccccc2)cc2c(O)c(C(=O)N/N=C/c3ccc(O)cc3O)[nH]c(=O)c12 | 10.8%
28 | O=C(O)c1ccc(NC(=O)c2ccc(-c3cccc([N+](=O)[O-])c3)o2)cc1 | 94.5%
29 | Cc1ccc(NS(=O)(=O)c2ccc(-c3cnc(C4CC4)o3)cc2)cc1C | -7.94% (active)
30 | O=c1ccccc(-c2ccc(-c3ccco3)cc2)c1O | 27.3%
31 | CC(C)CC1C(=O)N2CCC[C@H]2C2(O)O[C@](NC(=O)C3C=C4c5cccc6[nH]c(Br)c(c56)C[C@H]4N(C)C3)(C(C)C)C(=O)N12 (stereo partly specified) | 53.5%
32 | C=CC(=O)Nc1cccc(-c2nc(SC)nc(NCCN3CCOCC3)c2C#N)c1 | 76%
33 | CC(C)c1c(C(=O)c2ccccc2)c(-c2ccccc2)c(-c2ccc(F)cc2)n1CC[C@@H](O)C[C@@H](O)CC(=O)O | 25.9%
34 | O=S(=O)(Nc1ccc(NS(=O)(=O)c2ccccc2)c(Cl)c1)c1ccccc1 | 77.7%
35 | O=C(N=Nc1c(O)[nH]c2ccccc12)c1cc(-c2ccccc2)on1 | 90.7%
36 | O=C1NC(=S)NC(=O)C1CC(=O)n1c(-c2ccccc2)nc2ccccc21 | 96.9%
37 | Cn1c(O)c(N=NC(=O)c2cc(-c3ccccc3)on2)c2ccccc21 | 89.9%
38 | CN1CCN(Cc2ccc(NC(=O)c3cncc(C#Cc4cncn5ccnc45)c3)cc2C(F)(F)F)CC1 | 47.3%

Each molecule was assayed on 786-0 renal in the same assay as above. Details: 10 µM unless noted.

Row | Structure (SMILES) | growth
39 | c1csc(C2=NN3C(C2)c2ccccc2OC3c2ccncc2)c1 (stereo unspecified) | 98.7%
40 | CC1=CC(C)(C)Nc2ccc(Cc3ccc4c(c3)C(C)=CC(C)(C)N4)cc21 | 97.1%
41 | CCCCn1c(-c2ccc(C(=O)O/N=C(\N)c3ccc4ccccc4c3)cc2)nc(-c2ccccc2)c1-c1ccccc1 | 77.8%
42 | O=C(Nc1ccc(Cl)cc1)c1cc2cc(F)ccc2cc1O | 15.7%
43 | Cn1cc(-c2nonc2-c2cn(C)c3ccc(F)cc23)c2cc(F)ccc21 | 85.7%
44 | CCN(CC)S(=O)(=O)c1ccc(OC)c(NC(=O)c2[nH]c(C)c3c2CCCCC3=O)c1 | 41.5%
45 | COc1cccc(-c2nc3sccn3c2-c2ccnc(NCCCNS(=O)(=O)c3cccc(F)c3)c2)c1 | 52.6%
46 | COc1cc(/C=C/c2cc(/C=C/c3ccc(O)c(OC)c3)n(-c3c(C)cccc3C)c(=O)n2)ccc1O | 12.6%
47 | COc1cccc(-c2nc(SCC(=O)Nc3ccc(C(=O)/C=C/c4ccc(OC)c(OC)c4)cc3)[nH]c(=O)c2C#N)c1 | 99.4%
48 | Cc1cc(C)c2nc3nc(C)cc(C)c3c(N)c2c1 | 28.4%
49 | FC(F)(F)c1ccc(-c2cn3nc(-c4c[nH]c5ccc(Br)cc45)sc3n2)cc1 | 106%
50 | CC(=O)O[C@H]1[C@@H]2OC(=O)C(CSc3ccccc3)[C@@H]2C[C@H]2O[C@]2(C)CC/C=C(\C)CCC[C@@H]1C (stereo partly specified) | 61.4%
51 | Cc1cc(C)nc(SC2=C(Nc3ccc(O)cc3)C(=O)N(Cc3ccccc3)C2=O)n1 | 97.6% [40 µM]
52 | COC(=O)c1ccc(Cn2cnc3c(N)ncnc32)cc1 | 114%
53 | CCOc1nc(-c2ccccc2)cc2c(O)c(C(=O)O)[nH]c(=O)c12 | 111%
54 | COc1ccc(Nc2nc(SC)nc(-c3cccc([N+](=O)[O-])c3)c2C#N)cc1 | 21.8%
55 | CN(C)[C@@H]1C(=O)C(C(=O)NCc2nc3[nH]cnc(=S)c3[nH]2)=C(O)[C@@]2(O)C(=O)C3=C(O)c4c(O)cccc4[C@@](C)(O)[C@H]3C[C@@H]12 | 19.6%
56 | CCOC(=O)c1sc2nc(-c3cccc(O)c3)nc(N3CCOCC3)c2c1C | 67.7%
57 | O=C1/C(=C/c2ccccc2)SC(=S)N1CCc1ccc(O)cc1 | 89.5%

Row | Structure (SMILES) | growth
58 | OCC(O)c1nc2ccc3[nH]ncc3c2c2c1CCCC2 (stereo unspecified) | 4.15% (active)
59 | CC[C@@H]1O[C@H](O[C@@H](c2cnc[nH]2)[C@H](NC(=O)c2nc([C@H](CC(N)=O)NC[C@@H](N)C(N)=O)nc(N)c2C)C(=O)N[C@H](C)[C@H](O)[C@H](C)C(=O)N[C@@H](C(=O)NCCc2nc(-c3nc(C(=O)NCCCCN=C(N)N)cs3)cs2)[C@@H](C)O)[C@H](O[C@@H]2O[C@H](CO)[C@H](O)[C@H](OC(N)=O)[C@@H]2O)[C@H](C)[C@@H]1C | 25.4%
60 | COc1cc2c(cc1-c1c(C)noc1C)ncc1nc(C3CCC(F)(F)CC3)n([C@H](C)COC(F)F)c12 | 46.9%
61 | O=C1c2c(O)cc(O)cc2-c2c(-c3ccc(O)cc3)oc3cc(O)cc1c23 | 41.8%
62 | CCN1CCN(c2nc(NCCNc3ccnc4cc(Cl)ccc34)c3ccccc3n2)CC1 | 4.75% (active)
63 | O=S(=O)(Nc1ccc(Br)c(Cl)c1)c1ccc(-c2cnc(C3CC3)o2)cc1 | 39%
64 | Cc1nn(-c2cc(=O)[nH]c3ccc(Cl)cc23)c(N)c1C#N | 106%
65 | Clc1ccc2c(NCCCCNc3nc(N4CCOCC4)nc4ccccc34)ccnc2c1 | -54.1% (active)
66 | CCOc1nc(-c2ccccc2)cc2c(O)c(C(=O)N/N=C/c3ccc(O)cc3O)[nH]c(=O)c12 | 14.4%
67 | O=C(O)c1ccc(NC(=O)c2ccc(-c3cccc([N+](=O)[O-])c3)o2)cc1 | 105%
68 | Cc1ccc(NS(=O)(=O)c2ccc(-c3cnc(C4CC4)o3)cc2)cc1C | 43.4%
69 | O=c1ccccc(-c2ccc(-c3ccco3)cc2)c1O | 10.6%
70 | C=CC(=O)Nc1cccc(-c2nc(SC)nc(NCCN3CCOCC3)c2C#N)c1 | 87.5%
71 | CC(C)c1c(C(=O)c2ccccc2)c(-c2ccccc2)c(-c2ccc(F)cc2)n1CC[C@@H](O)C[C@@H](O)CC(=O)O | 77.5%
72 | O=S(=O)(Nc1ccc(NS(=O)(=O)c2ccccc2)c(Cl)c1)c1ccccc1 | 103%
73 | O=C(N=Nc1c(O)[nH]c2ccccc12)c1cc(-c2ccccc2)on1 | 104%
74 | O=C1NC(=S)NC(=O)C1CC(=O)n1c(-c2ccccc2)nc2ccccc21 | 104%
75 | Cn1c(O)c(N=NC(=O)c2cc(-c3ccccc3)on2)c2ccccc21 | 100%
76 | CN1CCN(Cc2ccc(NC(=O)c3cncc(C#Cc4cncn5ccnc45)c3)cc2C(F)(F)F)CC1 | 87.5%
